Platelet DG rel = inhibitors of platelet dense granule secretion, primary screen, cell-based, MLPCN, human platelets; 300,000 tested, 0.22% active; inhibition, %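 (compounds screened at 7.5 µM in platelet-rich plasma)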; human platelet-rich plasma, SFLLRN dense granule ATP release, luminescence; AID 1663, 2009;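 active means mean replicate score, as percent of positive control, at or above 50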
PPC-1+TRAIL kill = compounds killing PPC-1 cancer cells with TRAIL present, primary screen, TRAIL potentiator project, ATPLite luminescence, uHTS. PPC-1 cells + TRAIL, ATPLite viability luminescence. cell killing (% activity), % at 4 µM or 5 µM. 220,000 tested, 0.41% active. AID 1443, 2008;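 active means cell killing above 50% in the first pass at 4 µM, then a duplicate retest at 5 µM averaging 50% or more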
TROY signal inh = inhibitors of TROY-driven NF-kB signaling, primary screen, Q293 LMP1-TROYcd cells, NF-kB luciferase, uHTS. 360,000 tested, 0.98% active. Q293 LMP1-TROYcd NF-kB luciferase reporter, 4 h. inhibition, % at 10 µM;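 active means compounds whose plate-normalised and pattern-corrected inhibition of the luciferase reporter signal at the single screening dose is 50% or more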
C8 TRAIL sens = viability loss with TRAIL in NB7+C8 cells, primary screen, TRAIL sensitizer project, cell-based, ATPlite luminescence; inhibition (viability loss, TRAIL sensitization), % at 10 µM; 360,000 tested, 1% active;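 active means compounds causing at least 50% loss of cell viability in the single-dose screen, relative to plate controls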
TWEAK Fn14 block = inhibitors of TWEAK-Fn14 signaling, primary screen, luciferase reporter cells, uHTS; TWEAK-stimulated Fn14 reporter cells, luciferase luminescence, 8 h; inhibition, % at 10 µM; 360,000 tested, 2% active; AID 1159606, 2016; in the data active means inhibition above about 50%
HSP90 inh = HSP90 inhibitors, primary screen, cell lysate, luminescence. AID 1789, 2009. inhibition, % at 5.6 µM. Rabbit reticulocyte lysate, luciferase refolding luminescence, 3 h. 290,000 tested, 0.91% active. Heat shock protein HSP 90 (rabbit reticulocyte lysate; luciferase refolding);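 active means inhibition above the screen-wide mean plus 3 SD, computed separately per campaign, cut at about 16% in these data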;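 further: inhibitors lower the luminescence because luciferase stays unfolded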
A number is an active result; i = inactive; nt = no result given. Most compounds without a hit are left out; they make up all but 3.5% or so of the library.

SMILES	Platelet DG rel	PPC-1+TRAIL kill	TROY signal inh	C8 TRAIL sens	TWEAK Fn14 block	HSP90 inh
COC(=O)c1cscc1S(=O)(=O)Cc1ccccc1	i	nt	i	i	i	i
Cc1nc(C)c(-c2csc(Nc3ncccc3C)n2)s1	i	nt	i	i	i	i
CCC(C)(C)C(=O)Nc1ncc(S(=O)(=O)c2ccc([N+](=O)[O-])cc2)s1	i	i	i	i	i	i
CCSc1nnc(NC(=O)c2cccc(OCc3c(C)noc3C)c2)s1	i	i	i	i	i	i
O=C(CCNC(=O)c1ccc([N+](=O)[O-])cc1)Nc1cccc(S(=O)(=O)N2CCCCCC2)c1	nt	nt	i	i	i	nt
Clc1ccc(N=NN2CCOCC2)cc1	i	i	i	i	i	i
CC(C)N1C(=O)/C(=C\c2nc3ccccc3c(=O)[nH]2)c2ccccc21	nt	i	i	i	68	i
CC(C)CC(=O)N/C(N)=N/c1nc2ccccc2o1	i	i	i	i	i	i
CCc1cc(CNC(=O)C2CCC(=O)N(Cc3ccc(Cl)cc3)C2)on1 (stereo not given)	i	nt	i	i	i	i
COc1ccc(-c2[nH]ncc2CNC(C)c2cn(C)nc2C)c(F)c1 (stereo not given)	i	i	i	i	65	i
Nc1ccc(C(=O)NN2C(=O)[C@H](Cl)C2c2ccc(Cl)cc2)cc1 (stereo not given in full)	nt	nt	i	95	65	nt
CCN(CC(=O)NCc1cccs1)C(=O)c1ccc(-c2ccc(F)cc2)o1	nt	nt	i	i	80	nt
O=C(N/N=C\c1cc(Cl)ccc1O)c1ccc(S(=O)(=O)N2CCCCC2)cc1	i	52	i	i	i	i
CCn1c(SCC(=O)c2ccc(O)c(O)c2)nnc1-c1ccc(C)cc1	i	i	i	i	i	i
COc1ccc(-n2nc(C(=O)NCC(=O)N3CCN(c4ccccc4F)CC3)c3ccccc3c2=O)cc1OC	i	nt	i	53	i	i
Nc1c(S(=O)(=O)c2cccs2)c2nc3ccccc3nc2n1/N=C/c1cccc(O)c1	i	i	i	i	81	i
Cc1cccc(NC(=O)CC2SC(=O)N(c3ccccc3)C2=O)c1 (stereo not given)	67	i	i	i	i	i
Fc1ccc(Nc2nc(NCc3ccco3)c3ccccc3n2)cc1	i	i	i	i	62	i
CCOc1cc(C(=O)OCC(=O)c2cc(C)n(CC3CCCO3)c2C)ccc1OCC(=O)N1CCOCC1 (stereo not given)	i	i	i	i	i	i
Cn1nccc1C(=O)Nc1ccc(S(=O)(=O)N2CCCC2)cc1	i	nt	i	i	i	i
CN(C)c1cccc(C(=O)OCC(=O)N(Cc2ccccc2)C2CCS(=O)(=O)C2)c1 (stereo not given)	i	i	i	i	i	i
C[C@H](CCC(=O)OCc1cn(CC(=O)c2ccc(O)cc2)nn1)C1CC[C@H]2[C@@H]3CC[C@@H]4C[C@H](O)CC[C@]4(C)[C@H]3C[C@H](O)[C@]12C (stereo not given in full)	nt	nt	i	i	i	nt
CN(C)c1cc(N/N=C/c2ccc(Cl)cc2)nc(N(C)C)n1	i	i	i	i	i	i
O=C(NCc1ccccc1)c1c(Cl)nc(Cl)c(Cl)c1Cl	i	nt	66	94	93	i
C=CCn1c(=NC(=O)c2ccc(S(=O)(=O)N3CCc4ccccc4C3)cc2)sc2cc(S(N)(=O)=O)ccc21	i	i	i	i	i	i
SMILES	Platelet DG rel	PPC-1+TRAIL kill	TROY signal inh	C8 TRAIL sens	TWEAK Fn14 block	HSP90 inh
O=C(c1ccc(S(=O)(=O)Cc2ccccc2F)c([N+](=O)[O-])c1)N1CCCC1	i	i	i	i	i	i
Cc1ccc(C(=O)CSc2nnc3c4ccccc4nc(Cc4ccccc4)n23)cc1	i	i	65	i	i	i
O=C(O)c1cc(-c2ccccc2)nc2ccccc12	i	i	i	i	i	i
Cn1c(=O)c2ncn(CC(=O)Nc3cccc(-c4nc5ccccc5s4)c3)c2n(C)c1=O	nt	i	i	i	67	i
Clc1ccc(Nc2ncnc3ccc(Br)cc23)cc1	i	i	i	i	73.7	i
CCC(CC)CN1CCC(CN2C(=O)C(=O)NC[C@@H]2CC(C)C)CC1	nt	nt	i	i	i	nt
[O-][n+]1c2ccccc2cc2ccccc21	i	nt	i	i	i	nt
Cc1nn(Cc2c(F)c(F)c(F)c(F)c2F)c(C)c1NC(=O)c1cccc(COc2ccccc2Cl)c1	i	i	i	i	i	i
CC1=CC(=O)c2ccccc2C1=O	i	i	i	i	i	i

Screening data as filed in PubChem BioAssay.
